In the library only some 21% were active in any assay of this set; here they are far more common.
CHX counter: Cycloheximide Counterscreen for Small Molecule Inhibitors of Shiga Toxin; 300,000 tested, 12% active; cell reporter, cycloheximide protein synthesis inhibition counterscreen; max response, %; AID 2314, 2010; in the data active = max response mostly above about 13%, no sharp cut-off; inactive = mostly below about 14%; also: read at 38.3 µM for the half of the compounds with a filed dose; 0% is about no effect
Pf growth 48h: Primary qHTS for delayed death inhibitors of the malarial parasite plastid, 48 hour incubation | P. falciparum luciferase growth in erythrocytes, 48 h | Potency, µM (top dose mostly 28.7 µM), for inactives: top-dose activity change, negative = inhibition, most hits filed as inhibitors | 310,000 tested, 5.9% active; active = well fitted inhibition curve with a large enough effect; inconclusive = small, poorly fitted or top-dose-only effect, or another doubt; inactive = no such curve, though single readings can be large or run the other way; also: potency is read from the fitted curve at half-maximal effect; % is scaled to controls: 0 for no effect and ±100 for the full control effect
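Read-out is firefly luciferase luminescence from an integrated reporter in P. falciparum, so falling signal marks reduced parasite growth. Infected erythrocytes were at 2% hematocrit and 0.1% parasitemia (final) in Albumax-supplemented RPMI 1640.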
Shiga toxin inh: A qHTS for Small Molecule Inhibitors of Shiga Toxin | Vero cells, Shiga toxin protein synthesis inhibition reporter | AID 2315, 2010 | 290,000 tested, 9.2% active | inhibition, % at 38.7 µM; in the data active = inhibition mostly above about 28%, no sharp cut-off; inactive = mostly below about 43%; also: 0% is about no effect
NS1 function inh: qHTS Assay for Inhibitors of Influenza NS1 Protein Function | AID 2326, 2010 | 270,000 tested, 0.4% active | Potency, µM (top dose mostly 46.1 µM), for the others: top-dose activity, positive = more growth; also: potency is read from the fitted curve at half-maximal effect; actives are rising curves; nearly all actives have a fitted effect of over 50% in size
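A cell-based growth assay was used: compounds that relieve NS1-induced slow growth of budding yeast raise OD600. Assay medium was yeast nitrogen base with ammonium sulphate and -URA supplement, pH 6.0, with 2% galactose.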
Pf growth 96h: Primary qHTS for delayed death inhibitors of the malarial parasite plastid, 96 hour incubation; P. falciparum luciferase reporter growth, 96 h; Potency, µM (series often up to 28.7 µM), for the others: at the highest dose activity change, negative = inhibition, actives largely listed as inhibitors; 320,000 tested, 6.9% active; AID 504834, 2011; active = well fitted inhibition curve with a large enough effect; inconclusive = small, poorly fitted or top-dose-only effect, or another doubt; inactive = no such curve, though single readings can be large or run the other way; also: potency is read from the fitted curve at half-maximal effect; % is scaled to controls: 0 for no effect and ±100 for the full control effect
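Luminescence readout: decreased luciferase signal marks inhibited growth of reporter-expressing P. falciparum in infected red cells (2% hematocrit, 0.05% parasitemia final), exposed to compound two generations (96 h, 37 C, 5% CO2).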
SARS PLP yeast: qHTS of Yeast-based Assay for SARS-CoV PLP; S. cerevisiae expressing SARS-CoV PLpro, growth rescue; Potency, µM (doses to about 32.9 µM), for inactives: at the top dose activity, positive = growth rescue, most hits filed as activators; 330,000 tested, 0.19% active; also: potency is read from the fitted curve at half-maximal effect; 0% is about no effect; nearly all actives have a fitted effect of over 55% in size
Active calls of the source: *; ? = inconclusive; · = not tested or not shown. Unless noted, calls follow the shape of the full dose curve.

SMILES	CHX counter	Pf growth 48h	Shiga toxin inh	NS1 function inh	Pf growth 96h	SARS PLP yeast
CCN(CC(=O)NCc1ccc(F)cc1)C(=O)/C=C/c1ccc(OC)c(S(=O)(=O)NC(C)C)c1	-7.2	?	-5.5	-5.0%	?	-0.6%
COc1ccc(NS(=O)(=O)c2cc(NC(=O)C3CCCO3)ccc2N2CCCC2)cc1 (configuration not stated)	-2.9	-2.9%	-15.1	-3.7%	-23.0%	-1.9%
O=C(Nc1cccc(NC(=O)C2CCCO2)c1)C1CCCO1 (configuration not stated)	-3.6	41.8%	-4.1	2.1%	1.5%	12.0%
COc1ccc(S(=O)(=O)N2CCN(CC3CC=CCC3)CC2)cc1 (configuration not stated)	-2.3	18.9%	3.3	-8.3%	?	0.3%
CC12CCC(c3nnc(SCc4ccc(Cl)cc4)nc31)C2(C)C (configuration not stated)	-1.1	-12.3%	13.5	-3.5%	4.15µM*	-18.0%
O=C(O)c1cc(-c2ccccc2Cl)n[nH]1	-0.9	·	-13.9	-1.1%	·	12.7%
CCOC(=O)c1c(S(=O)(=O)N2CCCCC2C)c(C)n(C)c1C (configuration not stated)	0.0	13.0%	-2.7	-0.7%	1.65µM*	4.1%
CCOc1ccc(-c2nnn(CC(=O)c3ccc4c(c3)OCCO4)n2)cc1	10.6	-14.4%	12.0	-6.1%	?	1.0%
CCOC(=O)N1C(C)CN(/[N+]([O-])=N/Oc2ccc([N+](=O)[O-])cc2[N+](=O)[O-])CC1C (configuration not stated)	7.0	·	31.8	·	·	·
C=CCC1(N(C(C)=O)c2ccccc2C)CCCCC1	-2.7	-7.5%	-3.7	1.0%	?	-0.7%
COc1ccc(-c2[nH]ncc2CN2CCCC(C(=O)c3ccc(OC)cc3OC)C2)cc1 (configuration not stated)	-2.9	13.1µM*	-13.0	0.2%	0.828µM*	0.2%
CCN1CCN(c2ncnc3sc4c(c23)CCC(C)C4)CC1 (configuration not stated)	1.0	?	-8.0	-2.2%	-1.8%	2.7%
COC(=O)N1c2ccccc2CCc2ccccc21	-1.7	7.38µM*	-4.8	2.0%	36.0%	1.2%
N=c1c(C(=O)NC2CCCCC2)cc2c(=O)n3ccccc3nc2n1Cc1ccccc1	-3.0	?	-8.6	3.4%	5.86µM*	-6.0%
Cc1ccc(C2CCN(C(=S)NC(C)(C)C)C2)cc1 (configuration not stated)	30.9*	39.7%	76.4*	·	?	8.0%
CC(=O)C(=Nc1ccccc1Cl)NNc1ccc(Cl)cc1	-0.3	11.7µM*	0.9	?	4.65µM*	-114.9%
Cc1ccsc1-c1nc(CN2C[C@@H](C)O[C@@H](C)C2)c(C)o1	0.9	-7.4%	-16.4	-5.4%	-20.9%	-0.9%
CCCCOc1cccc(C(=O)NC(=S)Nc2cccc(NC(=O)c3ccccc3Cl)c2)c1	10.1	-11.3%	-7.2	9.8%	16.4%	11.9%
O=C(CSc1n[nH]c(-c2ccco2)n1)Nc1ccccc1	·	16.6%	·	·	10.8%	-3.8%
Fc1cccc2sc(Nc3nc4cc5c(cc4s3)OCCO5)nc12	51.1*	235.2%	95.8*	7.6%	334.5%	-19.3%
Cc1ccc(C(=O)/C=C/NNC(=O)c2ccccc2O)cc1	12.8	15.6%	20.9	13.0%	-20.5%	-8.3%
COc1cc(S(=O)(=O)N2CCC(O)(c3cccc(C(F)(F)F)c3)CC2)ccc1-n1cnnn1	-2.6	10.4µM*	-6.4	1.8%	?	-0.3%
Cc1ccc(NC(=O)c2ccc(Cl)c(NC(=O)c3cccs3)c2)cc1	52.6*	8.0%	45.4	-41.1%	?	-12.7%
COc1ccc(/C=C/C(=O)c2ccc[nH]2)c(OC)c1OC	26.4*	31.2%	99.5*	-9.2%	26.7%	-32.4%
Cn1ccnc1SCC(=O)Nc1cccc(C(F)(F)F)c1	20.0	36.4%	40.8	-9.2%	?	0.7%

Bioassay records (PubChem BioAssay)
